Source: the supplement of paper PMC12632987
In all, about 1,800 sequences were measured (“median log2 fold change of GCK-ALFA target abundance (FLAG IP / Myc IP barcode read proportion)”: median about 0.14, lowest 2% from about -0.84 on). The sample as a whole holds a higher share of the lowest values than the screen did.

T1: TRAF2, Q12933
T1 chain: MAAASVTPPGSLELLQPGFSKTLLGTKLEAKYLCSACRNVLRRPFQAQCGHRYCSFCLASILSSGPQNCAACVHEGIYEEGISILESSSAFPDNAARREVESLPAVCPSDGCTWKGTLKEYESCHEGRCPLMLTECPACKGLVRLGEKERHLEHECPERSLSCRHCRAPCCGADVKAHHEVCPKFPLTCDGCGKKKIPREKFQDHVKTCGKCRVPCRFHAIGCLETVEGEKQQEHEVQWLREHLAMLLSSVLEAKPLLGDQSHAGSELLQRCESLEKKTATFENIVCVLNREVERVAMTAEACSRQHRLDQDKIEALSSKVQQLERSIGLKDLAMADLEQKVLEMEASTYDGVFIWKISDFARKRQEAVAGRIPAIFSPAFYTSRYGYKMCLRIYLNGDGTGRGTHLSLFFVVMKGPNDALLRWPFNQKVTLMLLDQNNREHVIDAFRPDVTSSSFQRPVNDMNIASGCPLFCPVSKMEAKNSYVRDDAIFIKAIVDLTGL

B1: traf2_out_20_3_2164 (protein)
chain: SELEKKLEEELERALKLLKKAAELSDEETKKKLKELIERLKESRSLSPSDRLVVVSEVRREVLLLAQKAKAEGKEELAKLLEEAAEELNRAMQLLYEIIE
B2: traf2_out_13_95_1191 (protein)
chain: EEEKRKKYAERTNAIADELLDHADAKIAELEAATGDPELGAELRRVLDRGGVSALIHRIRELAKEDPAYREAYEAAAAELEAKRREAGRRVAEAEKEIEA
B3: traf2_out_17_162_1521 (protein)
chain: SPLEAELKALEAELEALKKKLEELKKKLENLDKMSKEELTDLLVEASEARRKALELAERLKRLKPLIGEERAGALIAEAEAIAEELQKIANKIYKKLEEK
B4: traf2_out_17_162_1578 (protein)
chain: EELKKELEELKKKLEELKKKLKEFEKKLPELPKMSYEELTDLLVEVSELKREARELAEKLEELGKKLGEEEIKKLVEEAKEIAEKLQKIANKIYKEIEKK
B5: traf2_out_20_3_2068 (protein)
chain: EELEKELEEALEKALALLKKAAALADPETAAELDALIKELKASKELSVSDRLVAVSAVRRRVLRLAEEAEAAGDAELAAVLNKAADALNRAAQLLYQILQ
B6: traf2_out_15_48_1358 (protein)
chain: STEALRETARKVADLIDATLDEVAKELKALLPKAKPEVKPILEEAIRVASTHRSINDTIALLEEAIKKSDPELAKELQELRDRLLATQKEASKLINETEK
B7: traf2_out_17_162_1493 (protein)
chain: SELEEKKKKLEKELKELKKKLKELEKKLENIEKLSKEELTDLLVEASELKRKARQLAEEYKKLLKKTGDKELEKLIKEAEELAERAQKIANKIYKEIEKK
B8: traf2_out_20_3_2136 (protein)
chain: SELEEELKKELEKAKKLLEKAAALADKETAAKLKALIKRLEASEELSPEDRLVEFSEIRREVLELALAAEAAGKAELAKLLNEAADALNKAMNLLMKIIE
B9: traf2_out_8_15_2548 (protein)
chain: SIKEAAEKDIARLKALSDGDKESLINTLLGMAKGELRLAKIYKEEGRKEEALRTLEYARIYAEAALELAKEIGSPRLEEIKKEVEELEKEIEELRKEIEA
B10: traf2_out_20_3_2212 (protein)
chain: EELRKKVEEELEKIRELLEKAKPRLPEEDYARLKELLERAEEALKEDPSDALVELSELKALLLRLSQEARAAGDEELAALLDEAADAANKAANLVYKILE
B11: traf2_out_20_38_2001 (protein)
chain: SAEEEEEEKLKKIIDVANEAYDEASKEIEELKAAGKSVEEIAEIVRAKVRELLTAAGLEEELEELLADIDRALSSPNALRLFARIRARAVALVKQKELNE
B12: traf2_out_1_27_1004 (protein)
chain: STEEERELLRRANREIGRASPEERVEVIVRALEEALARGLESPEHIAVVLILSLGEEEERRRAIEAAEEVLRAAGVSEEAIERMRRRVESGWARLDKLLA
B13: traf2_out_14_149_1260 (protein)
chain: SATEERRRALREALELFERAAELLAAAIAAGSNDLDVEELRRLLEEAREILSKQGFVLGSLLAIEELLEEAEELTEEDLRRLLELAERAAESLEVLAEML
B14: traf2_out_17_178_1741 (protein)
chain: SKEEILKEISKLADEMIDVSREAAEKLTELAEKEGILTPELRERLDLVARTSNLYAFEEVANELIELSKNKEEIQKLLDETTKKLRELRKKIQEAVEKLK
B15: traf2_out_13_95_1214 (protein)
chain: SAEANAELREVAREYTDRAEAVIDALAAALAPDPEVQPDMDAIRAAFRRNGVRQAIALIRAAAARHPEHKADFDAAAAELEAIRREAGRRFAEILKRDEE
B16: traf2_out_9_108_2593 (protein)
chain: MTKEEILEEKFKKVEELVKEFIEEVDLTEEQKEELEEAIKNAKELYEKGLKETAIILLAIDLARVASKVGEEAVKELLEKLKKIDERAYSAAERMVKLLK
B17: traf2_out_17_162_1623 (protein)
chain: SPEEEELKRYEEELKELEKEKKELEKKAEKIDELSKEELTDLLVEASEARRRARELAERIERKREELNDPRLEELLKRAEEIAEEFQRIANKFYKKLEEK
B18: traf2_out_1_33_1031 (protein)
chain: SAEIERKSMALLRRTTGEMYRLLRETEEKMEKLLEEGKPAEEIEKLAEETRKKIKEIADKAIAELKALGDDLTADILESEKTDILKRLDEIKKEILAKLK
B19: traf2_out_20_38_2038 (protein)
chain: SEEEEEEERLERLVEVANAALDRYEARIAALQAEGKSVAEIAEWAKEEIRRILGEAGLEEEAEELIAQVRTVENRPDALRLIARILARAEALAYQKELQK
B20: traf2_out_11_131_661 (protein)
chain: MDAVAMAKSVAARVDERLALAKTLSPEERTRLARQALDSIEALAEYLTSHVSEMSKEDVEEAVKILRASAKKVLAADPSVAEDVKEVEKALKKLLEAAKA
B21: traf2_out_20_38_2029 (protein)
chain: SEEEEEERRLEELIKVANDSYDKYTKKFEKLVAEGKTVEEIAELAKKEVKEKLTAAGLEEEAKELIEDIDRALSSPNALRLIVRILARADALVHQKKINE
B22: traf2_out_3_89_2291 (protein)
chain: SMEKEKKIKEAKERAERYVKGFEKNARRVAKEMLEEGHSLETLRGVLEAARTAIVETFGETLKEEGIDKETRDKILEELKKKLDEIVEEVVEEAKKRREE
B23: traf2_out_11_169_862 (protein)
chain: KEEEFNRKLIDFALEVEDEAKKKLKEFALKLAKEAGLDVAEVEAIFEKHKNSSLSAIASALIEYFRSKGKEEEAEKILKKHDELKEEINKKVSEKIKELK
B24: traf2_out_16_177_1458 (protein)
chain: ELDRVMDRLVILSLIRRAALEIVRSNSPEAERYLAEARAEAEAAGDEEGLARIARIEELAAQNTPEARAELRALAAEAQREAQRLANEAERLIRERAAAE
B25: traf2_out_20_38_2034 (protein)
chain: SMEEEEEEKLEEIIEVANEALDKYEAEIAKWKAEGKTVEEIAEEAKKKVKELLSKVGLEEEAKILIEEIDLALSSPDAERLIARTLARAEALVKQKELNE
B26: traf2_out_20_38_2035 (protein)
chain: SEEEEEEEKLEEIIEVANEAYDEYMAWIAERKAAGKTVEEIAEEAKEEVKELLSKVGLEEEAEILIEDIDRALSSPDAERLIARTLARAVALVKQKELNK
B27: traf2_out_1_71_1752 (protein)
chain: SPEAEKAEKALEDMAKSIAEGMKTEEALERYLEAFRNHIKRVKALAKANKDDEAVKAGSIADLNLEAELLEKIAKYVDEESKKKLEELAKEAKKAAEEIK
B28: traf2_out_13_95_1034 (protein)
chain: SRELAEKIMEIADEAEEKILKLLEEKSKELADDPEMVKVLEEARRLALTRGVNEAIHLLREASERFPEYKEELDKLIEEIEKIREEAGKKVAELIKEEEE
B29: traf2_out_20_38_2036 (protein)
chain: SMEEEEEEKLEEIIRVANEAYDAYEAEIAALKAAGKTVEEIAAIAKERVRELLSKVGLEEEAEILVEDIDLALSSPEAERLIARILARAEAKVKQKELNE

Biological target: T1, TRAF2, Q12933
Test: median log2 fold change of GCK-ALFA target abundance (FLAG IP / Myc IP barcode read proportion) (log2 ratio); each designed protein is fused to an ALFA-tag nanobody in HEK293 cells to bring the named protein to FLAG-tagged glucokinase (GCK); Myc marks an untargeted standard; higher = target protein stabilised (more abundant)
Conditions: target protein: 3xFLAG-MCP-GCK-ALFA reporter; HEK293 landing pad (RPLP)
How it was run: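 Sequencing of reverse-transcribed, amplified circular RNA barcodes from anti-FLAG and anti-Myc immunoprecipitates provided the readout for an ALFA-nanobody-fused binder library recombined into HEK293 landing-pad cells. Those cells were induced with 2 μg mL^−1 doxycycline, transfected with a plasmid expressing a FLAG-tagged target and a Myc-tagged standard, and lysed after 48 h. Target abundance is the per-binder median log2 ratio of FLAG to Myc barcode read proportions. Only barcodes at a proportion of ≥10^−7 in both replicates and binders with ≥3 barcodes per replicate were kept, with a 10^−6 pseudocount added before the two replicates were pooled.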

Binder | median log2 fold change
B1 | -0.157
B2 | 0.242
B3 | 0.311
B4 | 0.34
B5 | -0.0614
B6 | 0.33
B7 | 0.47
B8 | 0.345
B9 | 0.203
B10 | -0.0318
B11 | -1.24
B12 | 0.0667
B13 | 0.0539
B14 | -0.0674
B15 | -0.892
B16 | -0.0117
B17 | 0.4
B18 | 0.233
B19 | -1.39
B20 | 0.0951
B21 | -1.3
B22 | -0.996
B23 | 0.0801
B24 | -0.327
B25 | -0.126
B26 | -1.16
B27 | -0.948
B28 | -0.375
B29 | -1.27
